About 83,000 compounds went through this panel and 20% of them were active in at least one assay; those are over-represented in the sample as a whole.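 Negative percent growth values reflect cell death: -40 means 40% of the cells present at the start died, and -100 means all died.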 A number with no mark means an inactive call. The source made the active and inactive calls. How the source made its calls: active means growth percent below 10; inactive means the rest.
Assays:
Assay in all cases: NCI-60 one-dose screen, 48 h (100 = growth as untreated, 0 = no growth, -100 = all killed)
Conditions in all cases: 10 µM unless noted
SR leukemia = test system: SR leukemia
OVCAR-8 ovarian = test system: OVCAR-8 ovarian
OVCAR-5 ovarian = test system: OVCAR-5 ovarian
OVCAR-4 ovarian = test system: OVCAR-4 ovarian
SK-OV-3 ovarian = test system: SK-OV-3 ovarian
IGROV1 ovarian = test system: IGROV1 ovarian
OVCAR-3 ovarian = test system: OVCAR-3 ovarian
HS 578T breast = test system: HS 578T breast
NCI/ADR-RES ovarian = test system: NCI/ADR-RES ovarian
T-47D breast = test system: T-47D breast
BT-549 breast = test system: BT-549 breast
MDA-MB-435 melanoma = test system: MDA-MB-435 melanoma
SW-620 colon = test system: SW-620 colon
MCF7 breast = test system: MCF7 breast
HCT-116 colon = test system: HCT-116 colon
HCC-2998 colon = test system: HCC-2998 colon
KM12 colon = test system: KM12 colon
RPMI-8226 leukemia = test system: RPMI-8226 leukemia

Row | Structure (SMILES) | growth (SR leukemia) | growth (OVCAR-8 ovarian) | growth (OVCAR-5 ovarian) | growth (OVCAR-4 ovarian) | growth (SK-OV-3 ovarian) | growth (IGROV1 ovarian) | growth (OVCAR-3 ovarian) | growth (HS 578T breast) | growth (NCI/ADR-RES ovarian) | growth (T-47D breast) | growth (BT-549 breast) | growth (MDA-MB-435 melanoma) | growth (SW-620 colon) | growth (MCF7 breast) | growth (HCT-116 colon) | growth (HCC-2998 colon) | growth (KM12 colon) | growth (RPMI-8226 leukemia)
1 | C=CCSC1=NC2C(N(CC)C(=O)N2CC)N1/N=C/C=C/c1ccccc1OC (stereo not drawn) | 16.9% | 83.5% | 105% | 79.9% | 99.8% | 69% | 54.6% | 82.4% | 53.3% | 68.9% | 79.8% | 2.79% (active) | 69.7% | 42.5% | 73.7% | 97.8% | 57.8% | 
2 | CCCCSC1=C(Cl)CN(c2ccccc2)C1=O | 71.5% | 102% | 98.8% | 107% | 105% | 106% |  | 98.6% | 103% | 85% | 110% | 108% | 106% | 51.5% | 104% | 105% | 93.7% | 
3 | O=C(CCCCCCN1CC(=O)N2[C@@H](C3CC3)c3[nH]c4ccccc4c3C[C@H]2C1=O)NO | 36.5% | 37.5% | 71.8% | 97.6% | 102% | 89.2% |  | 62% | 75.7% | 66.1% | 104% | 40.3% | 61.2% | 39.9% | 33.4% | 108% | 84.2% | 
4 | CCOC(=O)c1ccccc1NC1=C(Cl)C(=O)c2nc(C)ccc2C1=O | 102% | 100% | 101% | 83.6% | 108% | 91.4% | 90.6% | 99% | 93.9% | 92.8% | 114% | 111% | 94.8% | 87.5% | 99.1% | 97.2% |  | 
5 | O=C(Nc1ccc(Cl)c(C(F)(F)F)c1)Nc1ccc2c(ccn2C(=O)c2cccc(F)c2)c1 | 27.5% | 34.1% | 67.3% | 7.18% (active) | 99.1% | 25% | 9.54% (active) | 52.4% | 30.8% | 0.647% (active) |  | 34.6% | 40.9% | 12.9% | 20% | 44.1% | 11% | 
6 | COc1ccc2c(c1)c(-c1nnc(N)nc1-c1c[nH]c3ccc(F)cc13)cn2C | 12.5% | 59.5% | 84.2% | 86.3% | 80.7% | 45.7% | 3.98% (active) | 49.8% | 75.2% | 46.5% | 53.5% | 3.37% (active) | 25.7% | 18.9% | 21.4% | 74.6% |  | 
7 | CN1CCN(Cc2ccc(/C=N/Nc3ccnc4cc(Cl)ccc34)cc2)CC1 | 2.66% (active) | 80.1% | 102% | 83% | 107% | 69.2% |  | 89.3% | 87% | 103% | 123% | 93.6% | 69.9% | 54.7% | 37% | 67.8% | 74.8% | 
8 | COC(=O)c1cccc(NC2=CC(=O)C(C)=C(C)C2=O)c1 | 45.5% | 87.9% | 109% | 24.3% | 105% | 89.5% | 8.14% (active) | 116% | 87.2% | 64.4% | 101% | 101% | 104% | 71.3% | 66.7% | 110% | 97.1% | 
9 | CN1CCN(Cc2ccc(NC(=O)c3cncc(C#Cc4cnc(N)nc4)c3)cc2C(F)(F)F)CC1 | 16.3% | 33.1% | 29.6% | 45.1% | -21.2% (active) | 14.6% |  | -12.5% (active) | 60.1% | 19% | 38.5% | 12.9% | 10.4% | 27.6% | 3.4% (active) | 42.5% | 9.4% (active) | 
10 | CC/C(=C(/c1ccc(Cl)cc1)c1ccc(OCCN)cc1)c1ccccc1 | 0.24% (active) | 100% | 119% | 99.3% | 119% |  |  | 90.3% |  | 93.1% | 129% | 96.7% | 16.5% | 54.9% | 56% | 83.7% | 84.7% | 89.8%
11 | Nc1nc(=O)n([C@H]2C[C@H](O)[C@@H](CO)O2)cc1C=O | 107% | 11.3% | 94.2% | 78.1% | 116% | 106% | 116% | 129% | 9.49% (active) | 113% | 116% | 110% | 107% | 96.1% | 91.3% | 87.7% | 103% | 
12 | CCc1cc(OC(=O)N2CCC(N3CCCCC3)CC2)ccc1Nc1cc(-c2ccc(-n3cccn3)cc2)[nH]n1 | -9.25% (active) | 86.2% | 87.4% | 85.3% | 85.9% | 56.9% |  | 66.8% | 82.5% | 97.2% | 87.6% | 37.3% | -38.3% (active) | 6.81% (active) | -64.1% (active) | 83.8% | 70.1% | 
13 | C#C[C@]1(O)CC[C@H]2[C@@H]3CC=C4c5sc(N6CCN(C)CC6)nc5CC[C@]4(C)[C@H]3CC[C@@]21C | 4.08% (active) | 74.2% | 69.5% | 75.6% | 54% | 63.2% |  | 59.8% |  | 85.7% | 16.9% | 1.24% (active) | 19.6% | 24.2% | -41% (active) | 81.2% | 21.1% | 
14 | CNC(=O)c1cc(Oc2ccc3c(c2)sc2nc(-c4ccc(N(C)C)cc4)cn23)ccn1 | 13.2% | 14% | 39.4% | 70.7% | 49.2% |  |  | 44.1% | 0.629% (active) | 45.2% | 36.5% | -37.8% (active) | 27.9% | 11.2% | 8.11% (active) | 0.825% (active) | 23.2% | 
15 | CCN(CC)CCOc1ccc(C(=C(c2ccccc2)C2CCCC2)c2ccc(OCCN(CC)CC)cc2)cc1 | -5.92% (active) | 40.5% | 38.5% | 34.7% | 21.2% | -40.4% (active) | 16.9% | 12.8% | 97.1% | 18.8% | -18.6% (active) | -10% (active) | 33.5% | -57.3% (active) | 13.3% | -62.3% (active) |  | 
16 | Cn1ncc2c(C(=O)c3ccc(F)cc3)nc(C(C)(C)C)nc21 | 102% | 105% | 98.2% | 107% | 112% | 103% | 98.6% | 96.5% | 107% | 102% | 98.4% | 97.9% | 95.9% | 93.6% | 95.3% | 103% | 100% | 
17 | O=C1/C(=C/C=C/c2ccco2)SC(=S)N1Cc1ccccc1 | 46.3% | 100% | 105% | 95.1% | 103% | 92.9% |  | 104% | 99.8% | 75.6% | 110% | 92.7% | 94.2% | 28.4% | 91% | 99.7% | 78.6% | 
18 | O=C(/C=C/c1cc(Cl)ccc1Cl)Nc1ncc(Cc2ccc(Cl)cc2)s1 | 14% | 1.15% (active) | 23.9% | 30.4% | 35.6% | 5.94% (active) |  | 6.99% (active) | -5.33% (active) | 63.8% | -46.5% (active) | -37% (active) | 20.8% | 16.2% | 2.67% (active) | 13.3% |  | 

Source: PubChem BioAssay (NCI)
